# The list is not random: actives were taken first. Their share in the collection is about 1.9%.
# Hsp70 act – Hsp70 transcriptional activation, primary screen | 200,000 tested, 0.04% active | HeLa Hsp70 promoter luciferase reporter, luminescence; scaled: vehicle 0, proteasome-inhibitor control 100% | activation, % at 10 µM;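 active = activation above the mean across all tested compounds plus 3 SD, cutoff set per campaign, cut at about 5.5% in these data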;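 also: 100% = MG132 at 30 µM as the positive control and 0% = DMSO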
# L929 necroptosis – blocks zVAD induced death of L929 cells. L929 zVAD necroptosis rescue, ATP luminescence, 24 h; with zVAD 60 µM. viability rescue, % at 10 µM. 220,000 tested, 0.38% active. AID 1377;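 active = activation, scaled between plate controls, above about 75%, limit read from the data; inactive = activation under that limit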;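 also: 0% = zVAD with DMSO and 100% = DMSO alone without zVAD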
# HSF-1 act – increases HSF-1 driven luciferase reporter signal; 300,000 tested, 1.7% active; NIH3T3-HGL HSF-1 luciferase reporter, MG132, 8 h; 100% = twice DMSO control signal; activation, % at 9 µM;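 active = mean replicate activation of at least 50% with a set share of replicates each reaching 50%; inconclusive = only one of those two conditions met; inactive = mean below 50% and too few replicates reaching it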;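 also: 0% = median of the neutral control wells and 100% = twice that signal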
# TNF death inh – TNF-alpha cell death inhibition in Jurkat FADD-/- cells | AID 463075 | activation (protection from cell death), % at 10 µM | Jurkat FADD-/- TNF necroptosis rescue, ATP luminescence, 24 h; 0 = TNF only, 100 = no-TNF cells | 220,000 tested, 0.068% active;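 active = activation, meaning protection from cell death, of at least 50% relative to plate controls; inactive = activation below 50%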;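 also: necroptosis triggered by 40 ng/mL TNF-alpha added together with compound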
# An asterisk follows results filed as active; u = inconclusive; x = not tested or not shown.
SMILES,Hsp70 act,L929 necroptosis,HSF-1 act,TNF death inh
CCOc1ccccc1N(CC(=O)N1CCCC1)S(C)(=O)=O,x,x,0,x
COc1ccc(C)cc1NC(=O)C/C(C)=N/NC(=O)Cc1cccc2ccccc12,x,x,109*,x
CCOC(=O)/C=C/C(=O)N1CCc2ccccc21,0,0,84*,-5
COc1ccc(C(=O)Nc2ccccc2[N+](=O)[O-])cc1S(=O)(=O)N1CCOCC1,x,x,131*,x
CCOC(=O)c1c(C)c(C(=O)Nc2ccc3c(c2)OCCO3)c(C)n1CC,0,13,5,-7
O=C1Nc2cc(Cl)c(Cl)cc2N(O)N1c1ccc(Cl)c(Cl)c1,0,0,-10,0
CCOC(=O)/C(=N\Nc1ccccc1Cl)N(C)C1CCCCC1,0,0,-20,-2
Cc1ccccc1Cn1c(-c2cncs2)nc2ccccc21,0,0,69*,-2
CCN(CC)CCNC(=O)c1ccc(NC(=O)Nc2cccc3ccccc23)cc1,x,x,-14,x
O=C(N=C1c2ccccc2CN1c1ccc(F)c(Cl)c1)c1cccnc1Cl,1,0,69*,0
Cc1cccc(NC(=S)Nc2ccccn2)c1,x,0,58*,-2
CC(=O)N(Cc1ccco1)c1nc(C(=O)Nc2ccc(Cl)cc2)c(C)s1,0,1,53*,9
Cc1ccc(-c2cc(C(=O)Nc3cccnc3)c3ccccc3n2)o1,0,1,52*,-4
O=C(NC1CCCCC1)c1cc2cc(Br)ccc2o1,x,x,68*,x
Cc1cccc(C(=O)OCC(=O)c2ccc3c(c2)OCO3)c1O,x,x,66*,x
COc1ccc(OCc2cc(C(=O)N(C)CCC3CCOCC3)no2)c(Cl)c1,x,x,77*,x
COc1ccc(N(C=O)C(C(=O)Nc2c(C)cccc2C)c2ccccc2)cc1 (centres undefined),x,x,9,x
Cc1sc(NC(=O)c2ccco2)c(CN2CCN(c3ccccn3)CC2)c1C,0,0,40,2
COc1ccc(OC)c2nc(-c3ccc4c(c3)OCO4)ccc12,x,x,54*,x
COc1cc(/C=C/C(=O)c2ccc(F)cc2)cc(OC)c1OC,1,0,31,-10
Cc1ccccc1Cn1cc(NC(=O)CCCn2nc([N+](=O)[O-])cc2C)cn1,0,1,2,2
COCCOC(=O)C1=C(C)NC(C)=C(C(=O)OCCOC)C1/C=C/c1ccccc1OC,x,0,77*,4
Cn1cnc2cc(NCc3ccc(Cl)cc3)ccc21,x,x,66*,x
CCOC(=O)C1=C(C)NC(C)=C(C(=O)OCC)C1C(=O)OCC(=O)NC1(C#N)CCCCC1,x,x,7,x
COc1cccc(/C=C2\N=C(SC)SC2=O)c1OC,0,3,56*,-2
SMILES,Hsp70 act,L929 necroptosis,HSF-1 act,TNF death inh
S=c1[nH]nc(-c2ccncc2)n1/N=C/C=C/c1ccccc1,x,1,4,2
Cc1noc(C)c1CCC(=O)N1CCCC(N2CCN(c3ccc(F)cc3)CC2)C1 (centres undefined),x,x,6,x
N#C/C(=C\c1ccccc1[N+](=O)[O-])c1nc(C2CC2)cs1,0,x,51*,-6
Cc1cc(C#Cc2c(-c3ccccc3)n(C)c3ccccc23)ccc1F,x,x,4,x
Cc1cccc(-n2ncc3c(Nc4ccc(F)cc4)ncnc32)c1,x,x,51*,x
O=C(CSc1nc2c(c(=O)[nH]1)CCC2)Nc1ccc(F)cc1,x,x,68*,x
COc1ccc(C2C(C#N)=C(N)Nc3nc4ccccc4n32)cc1 (centres undefined),0,1,53*,3
CCc1ccc(CN(C)C(=O)CCc2nc3ccccc3n(-c3ccc(OC)cc3)c2=O)cc1,0,1,70*,-4
CCOC(=O)C(=Cc1cc(=O)c(OC)co1)C(=O)OCC,0,-1,94*,15
Cc1oc(-c2ccccc2F)nc1CN1CCC(C(=O)NC2CCCCCCC2)CC1,0,0,57*,-3
Cc1ccc(OCCn2c(=O)oc3ccc(C)cc32)cc1,0,-1,14,1
COc1cc(N/N=C/c2ccccc2O)ncn1,0,49,65*,-7
O=C(/C=C/c1ccco1)NC(=S)Nc1nc(-c2ccc3ccccc3c2)cs1,0,1,136*,0
Oc1ccc(Br)cc1/C=N/n1c(C2CCCCC2)n[nH]c1=S,x,x,-19,x
COc1ccc(OCC(=O)N(Cc2ccco2)C2CCS(=O)(=O)C2)cc1 (centres undefined),x,0,4,1
O=C(O)c1ccc(Cn2cnc3sc4c(c3c2=O)CCCC4)cc1,0,0,-6,3
O=C(CSc1ccccc1)Nc1ccc(N2CCN(c3ccccc3)CC2)c(F)c1,0,0,55*,-4
CCN(CC)S(=O)(=O)c1ccc(N2CCOCC2)c(NC(=O)c2ccccc2F)c1,0,-1,-1,-1
O=C(Cc1ccccc1)Nc1ncccc1Cl,x,x,9,x
COc1ccc(OC)c(S(=O)(=O)N2CCCC2C(=O)NC(C)c2ccccc2)c1 (centres undefined),x,x,-4,x
O=C(CN1c2ccccc2Sc2ccccc21)N/N=C/c1ccc(Cl)cc1,x,0,61*,-1
COCCOC1CCN(C(=O)c2cc(COc3ccc(F)cc3F)on2)CC1,x,x,3,x
O=C(Nc1ccc(F)cc1)Nc1csc2ccccc12,x,2,61*,7
CCOC(=O)c1ccc(NC(=O)N2CCN(Cc3ccccc3)CC2)cc1,0,-1,-13,1
COc1ccc(NC(=O)C(OC)c2ccccc2)cc1Cl (centres undefined),0,3,8,50*
SMILES,Hsp70 act,L929 necroptosis,HSF-1 act,TNF death inh
O=C(N/N=C1\CC(c2ccccc2)Oc2ccccc21)c1ccc(O)cc1 (centres undefined),x,x,71*,x
Cc1c(F)cccc1NC(=O)c1ccc2c(c1)CCN2S(C)(=O)=O,x,x,3,x
CC1(C(=O)N2CCN(C(=O)c3ccco3)CC2)CC1(Br)Br (centres undefined),x,x,-21,x
Cc1ccc(N=C(NOCc2ccc(Cl)cc2Cl)c2nonc2N)c(C)c1,0,-1,59*,0
O=C(NCCCN1CCCC1)Nc1ccccc1[N+](=O)[O-],x,x,-13,x
CCCN1CCN(CCCNC(=O)c2ccc(CS(=O)c3ccc(OC)cc3)o2)CC1 (centres undefined),x,x,-4,x
O=C(OCC(=O)N1CCc2ccccc21)c1ccccc1,0,0,68*,-2
Cc1ccccc1C(=O)Nc1ccccc1C(=O)N1CCC(C)CC1,x,x,-14,x
C/C(=N\N=C(/C)c1cccc(N)c1)c1cccc(N)c1,x,x,64*,x
CC(C(=O)NC1CCCCC1)N1CCN(C)CC1 (centres undefined),x,0,-3,2
CC1=NN(C(N)=S)C(=O)C1N=Nc1ccc(F)cc1 (centres undefined),x,x,53*,x
CN(C)c1cc(Nc2ccc(O)cc2)c([N+](=O)[O-])c2nonc12,x,0,-41,1
COC(=O)CCC(=O)NC(=S)Nc1ccccc1F,0,1,-7,1
COc1cc(NC(=O)c2ccno2)cc(C(=O)Nc2cccc(C(F)(F)F)c2)c1,x,2,-8,3
